Laboratory results as given in the supplement of paper PMC8975748.
Structures can show the parent of a compound that is named as a salt.

Each compound was assayed on Saccharomyces cerevisiae BY4741 SeMeCo community (assay: z-score of subpopulation abundance vs DMSO median, subpopulation auxotrophic for HLUM; higher = larger share of this subpopulation than in DMSO controls). Conditions: 10 µM; 24 h; SM minimal medium; subpopulation (auxotrophy): HLUM.
Procedure: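 Fluorescent four-plasmid SeMeCo (self-establishing metabolically cooperating S. cerevisiae BY4741 community; plasmids pH-mRuby2, pL-mWasabi, pU-eCFP, pM-TagRFP657) was grown 24 h in minimal SM medium with each Selleck FDA-approved drug at 10 µM in 384-well plates. Cells were fixed and imaged by high-content confocal microscopy. For each auxotrophic subpopulation (and the prototroph), a z-score gives the deviation from the DMSO vehicle-control population median.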

Going from `CN(C)[C@@H]1C(=O)C(C(N)=O)=C(O)[C@@]2(O)C(=O)C3=C(O)c4c(O)ccc(Cl)c4[C@@](C)(O)[C@H]3C[C@@H]12` [Chlortetracycline HCl] to `CN(C)[C@@H]1C(=O)C(C(N)=O)=C(O)[C@@]2(O)C(=O)C3=C(O)c4c(O)cccc4[C@@](C)(O)[C@H]3C[C@@H]12` [Tetracycline HCl], the “z-score of subpopulation abundance” value falls from 0.32 to -0.58.

Compared with `CNC1CC(N)C(O)C(OC2OC(CO)C(O)C3OC4(OC(C(N)CO)C(O)C(O)C4O)OC23)C1O` (centres undefined) [Hygromycin B], `CN[C@@H]1[C@@H](O)[C@@H](O[C@@H]2[C@@H](O)[C@H](O[C@H]3O[C@H]([C@@H](C)O)[C@@H](O)[C@H](O)[C@H]3N)[C@@H](N)C[C@H]2N)OC[C@]1(C)O` [Geneticin (G418 Sulfate)] is lower in “z-score of subpopulation abundance” value: -0.53 for the first, -0.56 for the second.

Going from `CC(=O)OCC1=C(C(=O)O)N2C(=O)C(N)C2SC1` (centres undefined) [7-Aminocephalosporanic acid] to `NC(=O)CN1CCCC1=O` [Piracetam], the “z-score of subpopulation abundance” value rises from -0.76 to 0.98.

First: CN1c2ccccc2C(NCCCCCCC(=O)O)c2ccc(Cl)cc2S1(=O)=O (centres undefined) [Tianeptine sodium]
Second: CCC1=C[C@H]2CN3CCc4c([nH]c5ccccc45)[C@](C(=O)OC)(C2)[C@H]13 [Catharanthine]
The “z-score of subpopulation abundance” value of the first is higher: 0.87 for the first, -0.22 for the second.

Going from `CN1C(=O)COc2c(C(=O)NC3CN4CCC3CC4)cc(Cl)cc21` (centres undefined) [Azasetron HCl] to `COc1ccc2c(c1)[C@]13CCCC[C@@H]1[C@H](C2)N(C)CC3` [Dextromethorphan hydrobromide hydrate], the “z-score of subpopulation abundance” value falls from 0.19 to -0.5.

Compared with `CN(C)[C@@H]1C(=O)C(C(N)=O)=C(O)[C@@]2(O)C(=O)C3=C(O)c4c(O)cccc4[C@@](C)(O)[C@H]3[C@H](O)[C@@H]12` [Oxytetracycline (Terramycin)], `CC[C@@]1(O)C(=O)OCc2c1cc1n(c2=O)Cc2cc3ccccc3nc2-1` [Camptothecin] is lower in “z-score of subpopulation abundance” value: 0.26 for the first, -0.44 for the second.

Going from `NCC(O)c1ccc(O)cc1` (racemic) [(+,-)-Octopamine HCl] to `NCCc1c[nH]c2ccc(O)cc12` [Serotonin HCl], the “z-score of subpopulation abundance” value rises from -0.38 to 0.3.

Compared with `Cn1cc(C2=C(c3cn(C4CCN(Cc5ccccn5)CC4)c4ccccc34)C(=O)NC2=O)c2ccccc21`, `CN1[C@@H]2CC[C@H]1C[C@@H](OC(=O)[C@H](CO)c1ccccc1)C2` [Hyoscyamine] is higher in “z-score of subpopulation abundance” value: -0.35 for the first, 0.62 for the second.

First: CN[C@@H]1[C@@H](O)[C@@H](O[C@@H]2[C@@H](O)[C@H](O[C@H]3O[C@H](CN)CC[C@H]3N)[C@@H](N)C[C@H]2N)OC[C@]1(C)O.CN[C@@H]1[C@@H](O)[C@@H](O[C@@H]2[C@@H](O)[C@H](O[C@H]3O[C@H]([C@@H](C)N)CC[C@H]3N)[C@@H](N)C[C@H]2N)OC[C@]1(C)O.CN[C@@H]1[C@@H](O)[C@@H](O[C@@H]2[C@@H](O)[C@H](O[C@H]3O[C@H]([C@@H](C)NC)CC[C@H]3N)[C@@H](N)C[C@H]2N)OC[C@]1(C)O [Gentamicin Sulfate]
Second: CCN1CC2(OC(=O)c3ccccc3NC(C)=O)CCC(OC)C34C1C(CC23)C1(O)CC(OC)C2CC4C1(O)C2OC (centres undefined) [Lappaconitine]
The “z-score of subpopulation abundance” value of the first is higher: 0.46 for the first, -0.44 for the second.

Compared with `C[C@@H]1CC[C@H]2[C@@H](C)C(=O)O[C@@H]3O[C@@]4(C)CC[C@@H]1[C@]32OO4` [Artemisinin], `C=CC[C@]1(O)CC[C@H]2[C@@H]3CCC4=CC(=O)CCC4=C3C=C[C@@]21C` [Altrenogest] is lower in “z-score of subpopulation abundance” value: -0.59 for the first, -0.9 for the second.

First: CCN(C)C(=O)Oc1cccc([C@H](C)N(C)C)c1 [Rivastigmine]
Second: C[CH2][Hg][S]c1ccccc1C(=O)[O-].[Na+] [Thimerosal]
The “z-score of subpopulation abundance” value of the first is lower: -0.15 for the first, 63.5 for the second.

Compared with `C[N+](C)(C)CCCCCCCCCC[N+](C)(C)C` [Decamethonium Bromide], `CCCCCCCCCCCCCCCC[n+]1ccccc1` [Cetylpyridinium Chloride] is higher in “z-score of subpopulation abundance” value: -0.4 for the first, 49.4 for the second.

Compared with `Nc1ccncc1` [4-Aminopyridine], `Oc1cccc2cccnc12` [8-Hydroxyquinoline] is higher in “z-score of subpopulation abundance” value: -0.46 for the first, 0.11 for the second.

Compared with `CN(C)[C@@H]1C(=O)C(C(N)=O)=C(O)[C@@]2(O)C(=O)C3=C(O)c4c(O)cccc4[C@@](C)(O)[C@H]3[C@H](O)[C@@H]12` [Oxytetracycline Dihydrate], `C=C(C)[C@H]1Cc2c(ccc3c2O[C@@H]2COc4cc(OC)c(OC)cc4[C@@H]2C3=O)O1` [Rotenone (Barbasco)] is higher in “z-score of subpopulation abundance” value: -0.3 for the first, 0.56 for the second.

Going from `CCOC(=O)Nc1ccc(NCc2ccc(F)cc2)cc1N` [Retigabine] to `COc1ccc2c3c([nH]c2c1)C(C)=NCC3` [Harmaline], the “z-score of subpopulation abundance” value falls from -0.4 to -1.92.

Going from `N[C@@H]1C[C@H]1c1ccccc1` [Tranylcypromine (2-PCPA) HCl] to `CN1[C@@H]2C[C@@H](OC(=O)[C@H](CO)c3ccccc3)C[C@H]1[C@@H]1O[C@@H]12` [Scopolamine HBr trihydrate], the “z-score of subpopulation abundance” value falls from 0.28 to -0.22.

Compared with `Cc1cc(O)ccc1Cl` [Chlorocresol], `O=[N+]([O-])C(Br)(CO)CO` [Bronopol] is higher in “z-score of subpopulation abundance” value: -0.16 for the first, 0.53 for the second.
